ALDH1A1 inh – inhibitors of human aldehyde dehydrogenase 1A1; P00352; Purified ALDH1A1, NADH fluorescence, propionaldehyde substrate; Potency, µM (top dose mostly 75.3 µM), for the others: at the top dose activity, negative = inhibition, most hits filed as inhibitors; actives 7.3% (n = 220,000);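 further: potency means the concentration at half of the fitted maximal effect; plate controls were no enzyme wells and a reference inhibitor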
LMNA splice mod – modulators of lamin A splicing; HeLa LMNA splicing GFP/RFP minigene ratio, 48 h; Potency, µM (highest dose often 46.1 µM), without a hit: at the highest dose ratio change, negative = inhibition, most hits filed as inhibitors; actives 0.01% (n = 200,000); AID 1487; active means well fitted inhibition curve with a large enough effect in the signal ratio, with a control signal flat, not every such curve was filed as active; inconclusive means small, poorly fitted or top-dose-only effect, or effect the other way, or a change in a side signal; the % refers to the signal ratio; further: potency means the concentration at half of the fitted maximal effect
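S3 HeLa cells stably expressing lamin A-EGFP splicing minigene plus DsRed2, 600 cells/well, 48 h compound exposure at 37C. Laser-scanning cytometry; analysed as GFP (500-530 nm)/RFP (575-640 nm) total intensity ratio; 0.5% DMSO vehicle.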
HPGD block – inhibitors of human 15-hydroxyprostaglandin dehydrogenase (HPGD) | purified HPGD, NADH fluorescence kinetic, PGE2 substrate | actives 4.3% (n = 150,000) | Potency, µM, for the others: at the highest dose activity change, negative = inhibition, most hits filed as inhibitors | P15428; further: potency means the concentration at half of the fitted maximal effect
Target sequence (P15428 whole entry, looked up): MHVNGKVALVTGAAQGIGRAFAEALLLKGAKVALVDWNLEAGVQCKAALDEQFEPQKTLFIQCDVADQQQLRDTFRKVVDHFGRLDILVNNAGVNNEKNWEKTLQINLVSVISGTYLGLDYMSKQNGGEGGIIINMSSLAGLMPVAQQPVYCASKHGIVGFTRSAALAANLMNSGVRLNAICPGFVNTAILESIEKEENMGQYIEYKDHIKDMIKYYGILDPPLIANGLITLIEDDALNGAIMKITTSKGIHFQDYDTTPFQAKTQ
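NADH formation kinetics: reaction with 30 uM PGE2 and 1 mM NAD+ (final), 20 nM enzyme, Tris-HCl pH 8 with Tween 20, after 15 min compound preincubation at room temperature. Fluorescence change, last versus first of five reads.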
ALOX12 inhib – inhibitors of human 12-lipoxygenase (ALOX12). AID 1452. Potency, µM (titrated, usually from 57.1 µM), without a hit: top-dose activity change, negative = inhibition, most hits filed as inhibitors. purified 12-hLO, xylenol orange hydroperoxide absorbance. P18054. actives 0.12% (n = 150,000); active means well fitted inhibition curve with a large enough effect; inconclusive means small, poorly fitted or top-dose-only effect; further: potency means the concentration at half of the fitted maximal effect; nearly all actives have a fitted effect of over 55% in size
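Purified human 12hLO (150 nM final) was preincubated with compounds for 15 min at room temperature in 25 mM Hepes pH 7.0, 0.01% Triton X-100, then reacted with 40 uM arachidonic acid for 30 min. Hydroperoxide was detected with ferrous iron/xylenol orange.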
PNC inhibitor – perinucleolar compartment assembly inhibition; PC3M PTB-GFP, PNC prevalence imaging, 16 h; active compounds read low; activity change (PNC), negative = inhibition, % at 10 µM; actives 3.1% (n = 140,000); AID 2417;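 active means readout at or below -70, meaning at least 70% loss of cells showing the perinucleolar compartment, a nuclear body marking cancer cells; inconclusive means readout between -30 and a set limit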;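 further: plate controls were DMSO wells for no effect and camptothecin positive control wells for full effect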
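Read-out is percentage of cells bearing a perinucleolar compartment, from automated 20x imaging of fixed, Hoechst-stained PC3M PTB-GFP cells. Cells were seeded 4 h, then exposed 16 h to compound (23 nl of library stock) in duplicate plates.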
Numbers without * were called inactive; u = inconclusive; x = no result shown; [ ] = remark or other dose. A selection: hits, their analogues and other compounds. The true share with any hit is near 10%. Unless noted, the call rests on the fitted dose curve; in most records, active means well fitted inhibition curve with a large enough effect (not every such curve was filed as active); inconclusive means small, poorly fitted or top-dose-only effect, or another doubt; inactive means no such curve, though single readings can be large or run the other way. Unless noted, on the % scale 0 is the no-effect control and ±100 the full control effect.

SMILES | ALDH1A1 inh | LMNA splice mod | HPGD block | ALOX12 inhib | PNC inhibitor
CC1CCN(C(=O)Cn2c(SCC(=O)Nc3ccc(F)cc3)nc3ccccc32)CC1 | x | -22%[46 µM] | x | x | x
CC1CN(C2CCN(S(=O)(=O)c3ccc(F)cc3)CC2)CC(C)O1 (configuration not stated) | 25µM* | -14% | -2% | -5% | -30
c1ccc(C(c2nnnn2C2CCCC2)N2CCN(c3nc4ccccc4s3)CC2)cc1 (configuration not stated) | 14µM* | 1% | -7% | -2% | -6
COc1ccc2nc3c(c([Si](C)(C)C(C)(C)C)c2c1)Cn1c-3cccc1=O | 22µM* | x | u | -11% | x
CCOC(=O)c1c(CC(C)C)csc1/N=C/C1C(=O)CCCC1=O | 11µM* | x | x | x | x
Cc1ccccc1Cn1cnc2c(nnn2Cc2ccc(F)cc2)c1=O | 1% | 9% | -10% | -7% | u
Cc1ccccc1S(=O)(=O)c1c(C)cc(C)n(CC(C)C)c1=O | 7.9µM* | 18% | -4% | -3% | -29
Cc1c(NC(=O)CSc2nnc3c4ccccc4n(CCc4ccccc4)c3n2)c(=O)n(-c2ccccc2)n1C | u | u | -4% | 3% | -90*
O=c1c(-c2cccs2)nc2cnc(N3CCNCC3)nc2n1-c1ccccc1 | u | x | u | -6% | x
C/C(=N\NC(=O)CCC(=O)Nc1ccc(C)c(C)c1)c1cccs1 | 2% | -2%[46 µM] | x | x | x
O=C(Nc1ncccn1)c1ccc([N+](=O)[O-])cc1 | -10% | x | x | x | x
CCSC1=C(C#N)C(c2ccccc2OC)CC(=O)N1 (configuration not stated) | u | 4% | -8% | 0% | -19
CCOC(=O)c1cc(C(=O)OCC)c(=O)[nH]c1C | u | u | -28% | -4% | 16
CCC(CC)C(=O)Nc1cccc(C(=O)Nc2ccc3c(c2)OCO3)c1 | 13µM* | -7% | -12% | -3% | -27
CCOC(=O)c1ccc(NC(=O)CSc2nnc(CNc3ccc(OC)cc3)n2C)cc1 | 13µM* | -1% | -16% | -8% | -3
COc1ccccc1N1CCN(C(=O)/C=C/c2cccc([N+](=O)[O-])c2)CC1 | 14µM* | x | x | x | x
CC(CCc1ccccc1)NC(=O)CN1CCN(Cc2ccccc2)C1=O (configuration not stated) | -3% | 3% | -2% | -2% | 25
O=S(=O)(NC1CCCC1)c1ccc(S(=O)(=O)N(Cc2cccs2)CC2CCCO2)cc1 (configuration not stated) | 25µM* | -8% | -16% | 1% | 13
COc1ccc(/C(O)=C2\C(=O)C(=O)N(c3cc(C)on3)C2c2ccccc2OC)cc1 (configuration not stated) | 22µM* | 1% | -24% | -6% | -14
COc1ccc(C(=O)OCC(=O)NCc2ccccc2)c(OC)c1OC | 3% | 1%[46 µM] | x | x | x
CC(C)(C)n1nnnc1C(c1ccc2ncccc2c1)N1CCC(O)CC1 (configuration not stated) | 2% | 21%[46 µM] | x | x | x
O=c1[nH]cc(NCCNc2ncc(C(F)(F)F)cc2Cl)c(=O)[nH]1 | 8% | 3%[46 µM] | x | x | x
CC(/C=N/n1c(C2CCCCC2)n[nH]c1=S)=C\c1ccccc1 | -8% | u | u | u | 33
CC(C)NC(=O)c1ccc(C2SCC(=O)N2Cc2ccccc2)cc1 (configuration not stated) | -4% | -11% | 3.2µM* | 2% | 138
COc1ccc(N2CCN(C(=O)CSc3nnc(-c4cc5ccccc5cc4O)n3C)CC2)cc1 | -7% | u | -16% | -4% | -8
SMILES | ALDH1A1 inh | LMNA splice mod | HPGD block | ALOX12 inhib | PNC inhibitor
Cc1ccccc1NC(=S)N(Cc1ccccc1)Cc1cccnc1 | 6% | -1%[46 µM] | x | x | x
Cc1ccc(CNC(=O)C2COc3ccccc3O2)cc1 (configuration not stated) | u | -6%[46 µM] | x | x | x
CCOC(=O)N1CCc2c(sc(NCc3cccc(F)c3)c2C(=O)Nc2ccc(OC)cc2)C1 | x | 14%[46 µM] | x | x | x
COc1ccc(Cc2nn3c(Cn4nnc5ccccc54)nnc3s2)cc1 | 11µM* | -11% | 22µM* | 1% | u
COCCOC(=O)c1ccc(NC(=O)COc2ccc([N+](=O)[O-])cc2)cc1 | -13% | 28%[46 µM] | x | x | x
Clc1ccc(-n2cccc2CN2CCc3c([nH]c4ccccc34)C2c2ccccn2)nc1 (configuration not stated) | 14µM* | x | x | x | x
N[C@@H]1CCN(O)C1=O | 0% | x | -2% | 0% | x
O=C(Nc1ccc(CN2CCOCC2)cc1)c1ccc(-c2cccc(Cl)c2)o1 | u | -12% | u | -1% | 20
COc1ccc(Cn2nnnc2C(c2cc3ccc(OC)cc3[nH]c2=O)N2CCC(C)CC2)cc1 (configuration not stated) | 0.89µM* | -2% | -8% | -1% | 26
O=C1CCCN1c1ccc(S(=O)(=O)Oc2cccc(Cl)c2)cc1[N+](=O)[O-] | -11% | 0% | -20% | -7% | -106*
CCN(c1cccc(C)c1)S(=O)(=O)c1ccc2[nH]c(=O)c(=O)[nH]c2c1 | u | -12% | u | 1% | -103*
Cc1ccc(NC(=O)CSc2nnc(-c3cccnc3)n2-c2ccc(C)cc2)cc1 | 6% | -1% | -13% | 1% | 4
O=C(N/N=C/c1ccc(O)c(O)c1O)/C(=C/c1ccc([N+](=O)[O-])cc1)NC(=O)c1ccccc1 | 10µM* | 1% | 25µM* | -22% | 28
OC(c1ccc(Cl)cc1)c1nnc(-c2ccccc2)o1 (configuration not stated) | 0% | 5% | 18µM* | -13% | -7
Cc1c([N+](=O)[O-])cc(C(=O)Oc2cccc(C(=S)N3CCOCC3)c2)cc1[N+](=O)[O-] | -8% | 3%[46 µM] | x | x | x
Cc1ccc(S(=O)(=O)N2CCc3nc(-c4ccccc4)c4c(c3C2)CO[C@@H](C)C4)cc1 | 24%[13.5 µM] | 15%[9.22 µM] | -7% | 2%[11.4 µM] | x
N#CC12CCCCC1CC1CCCCC1(C#N)N2Cc1cccnc1 (configuration not stated) | 5% | 5% | -6% | -4% | -87*
O=C(Nc1ccc(N2CCOCC2)c(S(=O)(=O)Nc2ccc(Cl)cc2)c1)c1cnccn1 | 2µM* | u | x | x | x
COc1ccc(C(=O)NNC(=O)c2ccccc2[N+](=O)[O-])cc1 | 8% | -12% | 1% | -2% | -89*

Assay outcomes as filed in PubChem BioAssay.
